Bioassay records deposited in PubChem by National Center for Advancing Translational Sciences (NCATS).
Sampled rows, rich in hits. Any-hit rate of the full collection: about 12%.
JMJD2A Tudor inh: inhibitors of human JMJD2A Tudor domain. O75164. AlphaScreen JMJD2A-Tudor / H3K4me3 peptide binding. Potency, µM (highest dose often 114 µM), for inactives: at the top dose activity change, negative = inhibition, hits mostly inhibitors. 390,000 compounds, 4.4% hits; note: % is set by controls: 0 for no effect and ±100 for the full control effect; nearly all actives have a fitted effect of over 50% in size
TDP1 block: inhibitors of human tyrosyl-DNA phosphodiesterase TDP1. recombinant TDP1, AlphaScreen DNA substrate cleavage. Potency, µM (top dose mostly 130 µM), for inactives: at the highest dose activity change, negative = inhibition, actives largely listed as inhibitors. Q9NUW8. 350,000 compounds, 0.28% hits; note: % is set by controls: 0 for no effect and ±100 for the full control effect; nearly all actives have a fitted effect of over 40% in size
Target sequence (Q9NUW8 whole entry, looked up): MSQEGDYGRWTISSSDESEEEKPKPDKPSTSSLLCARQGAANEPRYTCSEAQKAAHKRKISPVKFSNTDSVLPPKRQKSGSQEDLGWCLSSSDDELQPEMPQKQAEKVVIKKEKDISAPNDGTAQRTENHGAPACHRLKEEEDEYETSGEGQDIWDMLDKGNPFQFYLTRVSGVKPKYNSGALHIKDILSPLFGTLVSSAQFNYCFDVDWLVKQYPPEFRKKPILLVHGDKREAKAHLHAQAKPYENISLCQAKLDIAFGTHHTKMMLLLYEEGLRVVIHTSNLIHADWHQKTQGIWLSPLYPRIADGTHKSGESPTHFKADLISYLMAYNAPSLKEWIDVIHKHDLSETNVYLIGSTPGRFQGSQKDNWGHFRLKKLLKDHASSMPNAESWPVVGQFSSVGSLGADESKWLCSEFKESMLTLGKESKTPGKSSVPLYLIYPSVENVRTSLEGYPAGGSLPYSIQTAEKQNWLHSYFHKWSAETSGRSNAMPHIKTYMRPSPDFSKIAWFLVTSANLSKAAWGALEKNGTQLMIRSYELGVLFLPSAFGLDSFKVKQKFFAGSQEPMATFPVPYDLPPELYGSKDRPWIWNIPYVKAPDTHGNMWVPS
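Recombinant human Tdp1 (E. coli-expressed, 1 nM final) preincubated with compounds 15 min at room temperature, then 5'-biotin/3'-phosphotyrosine-FITC DNA substrate (15 nM final) added for 5 min. AlphaScreen beads (10 ug/ml final) added 10 min; cleavage lowers signal.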
HP1b binding inh: blocks HP1-beta chromodomain binding to methylated histone tails; P83916; AlphaScreen HP1-beta / biotin-H3K9me3 peptide binding; Potency, µM (doses to about 114 µM), for the others: top-dose activity change, negative = inhibition, usual class: inhibitors; 390,000 compounds, 0.56% hits; AID 540317; note: nearly all actives have a fitted effect of over 70% in size
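HP1-beta protein (50 nM final) preincubated 30 min at room temperature with biotinylated H3(1-18)K9me3 peptide (50 nM) in PBS pH 7.4, 0.01% Tween-20, then compound added for 30 min. AlphaScreen streptavidin donor/nickel chelate acceptor beads (10 ug/mL final), 30 min dark, luminescence read.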
G9a inh: blocks human histone lysine methyltransferase G9a; Q96KQ7; G9a H3K9 monomethylation, AlphaScreen, 2 h; Potency, µM (doses to about 102 µM), for inactives: at the top dose activity, negative = inhibition, usual class: inhibitors; 350,000 compounds, 8.8% hits; note: % is set by controls: 0 for no effect and ±100 for the full control effect; nearly all actives have a fitted effect of over 75% in size
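G9a (20 nM) preincubated 15 min RT with compounds, then 500 nM biotinylated H3K9 peptide and 20 uM SAM added; 2 h RT reaction. Monomethyl-H3K9 product detected by AlphaScreen with anti-H3K9me1 antibody, streptavidin donor and anti-rabbit IgG acceptor beads.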
Sfp PPTase inh: blocks B. subtilis Sfp PPTase activity | Q9F4F7 | Biochemical Sfp PPTase activity, qHTS | Potency, µM, for the others: largest response in the series, negative = inhibition, most hits filed as inhibitors | 310,000 compounds, 3.5% hits | AID 1490;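 note: the enzyme is Sfp with the accession as filed and its product quenches rhodamine fluorescence; 0% = enzyme reaction without inhibitor and -100% = no enzyme wells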
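Fluorescence-quenching assay: 15 nM Sfp-PPTase preincubated 15 min at room temperature with compound, then 5 uM rhodamine-CoA and 12.5 uM BHQ-2-labelled YbbR peptide added. Fluorescence (ex 525/em 598 nm) read at start and after 30 min; difference gives rate.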
BAZ2B inh: inhibitors of human BAZ2B bromodomain. 360,000 compounds, 4.4% hits. Potency, µM (series often up to 114 µM), for the others: top-dose activity change, negative = inhibition, hits mostly inhibitors. AlphaScreen BAZ2B-H3K14Ac peptide displacement; note: % is set by controls: 0 for no effect and ±100 for the full control effect; nearly all actives have a fitted effect of over 60% in size
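BAZ2B (50 nM) with biotin-H3(5-23)K14Ac peptide (50 nM) in PBS pH 7.4, 0.01% Tween-20, preformed 30 min, then compound 30 min at room temperature; top concentration 110uM. AlphaScreen streptavidin donor/nickel chelate acceptor beads (10 ug/mL final), 20 min dark, signal read.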
Numbers without * were called inactive; [ ] = remark or other dose. Calls come from the whole dose curve; as a rule, active = well fitted curve in the direction sought with a large enough effect; inconclusive = small, poorly fitted or top-dose-only effect, or another doubt; inactive = no such curve, though single readings can be large; an effect the other way counts as inactive or inconclusive. Potency is the fitted concentration of half-maximal effect.

Screening c1ccc2c(c1)ncn2Cc1nnc2sc(-c3ccc4c(c3)OCO4)nn12 returned JMJD2A Tudor inh -34%, TDP1 block 2%, HP1b binding inh inconclusive, Sfp PPTase inh -55% and BAZ2B inh inconclusive.
`COc1ccc(N2CCOCC2)c(NC(=O)c2cccs2)c1` gave JMJD2A Tudor inh -8%, TDP1 block 2%, HP1b binding inh 26%, G9a inh -9%[12.7 µM], Sfp PPTase inh 5% and BAZ2B inh -5%.
Screening CN(C)c1ccc(C(C(=O)NCc2ccccc2)N(Cc2cccnc2)C(=O)c2snc(C(N)=O)c2N)cc1 (stereo not given) returned JMJD2A Tudor inh inconclusive, TDP1 block 16%, HP1b binding inh 5%, G9a inh 50µM*, Sfp PPTase inh 15% and BAZ2B inh inconclusive.
CN1CCN(C2Cc3cc(F)ccc3Sc3ccc(Cl)cc32)CC1 (stereo not given) was read as JMJD2A Tudor inh inconclusive and HP1b binding inh 7%.
For CCOC(=O)c1nnn(-c2nonc2N)c1-c1ccc(Cl)cc1 the results were JMJD2A Tudor inh -10%, TDP1 block -2%, HP1b binding inh 13%, G9a inh 8%, Sfp PPTase inh 8% and BAZ2B inh -12%.
Screening O=C(Nc1ccc(Nc2ccncc2)cc1)c1ccc(Nc2ccnc3ccc([N+](=O)[O-])cc23)cc1 returned JMJD2A Tudor inh 100µM*, TDP1 block -12%, HP1b binding inh -28%, Sfp PPTase inh 9% and BAZ2B inh -19%.
Screening Cc1ccc(C)c(S(=O)(=O)N2CCCOC2CNC(=O)C(=O)NCCc2ccco2)c1 (stereo not given) returned JMJD2A Tudor inh -19%, TDP1 block 3%, HP1b binding inh 6%, G9a inh inconclusive, Sfp PPTase inh 10% and BAZ2B inh inconclusive.
`COc1ccc(N2CCN(C(=O)CCc3ccccc3)CC2)cc1` gave JMJD2A Tudor inh -14%, HP1b binding inh 23%, G9a inh 32µM*, Sfp PPTase inh 7% and BAZ2B inh -22%.
O=C(Nc1nc2ccccc2n1CCN1CCOCC1)c1cccc([N+](=O)[O-])c1 was read as G9a inh 9%[59 µM].
For Cn1nc([N+](=O)[O-])c(C(C#N)c2nc3ccccc3n2C)c(Cl)c1=O (stereo not given) the results were JMJD2A Tudor inh inconclusive, TDP1 block 5%, HP1b binding inh inconclusive, G9a inh inconclusive, Sfp PPTase inh 9% and BAZ2B inh 35µM*.
For Cc1ccc(CNc2ccc(O)cc2)cc1 the results were JMJD2A Tudor inh 50µM*, TDP1 block 5%, HP1b binding inh -73%, G9a inh inconclusive, Sfp PPTase inh inconclusive and BAZ2B inh 32µM*.
For Cc1ccc(C(C)NC(=S)NC2CCCCC2)c(C)c1 (stereo not given) the results were JMJD2A Tudor inh -9%, TDP1 block 2%, HP1b binding inh 31%, Sfp PPTase inh 4% and BAZ2B inh -24%.
Cc1ccc(NC(=O)COC(=O)C(NS(=O)(=O)c2ccc(Cl)cc2)C(C)O)cc1 (stereo not given) was read as JMJD2A Tudor inh -11%, TDP1 block 0%, HP1b binding inh 9%, G9a inh 26%[59 µM], Sfp PPTase inh 9% and BAZ2B inh 6%.
For Cc1ccc(/C=N/NC(=O)CSc2nnc(-c3ccc(Cl)cc3)n2-c2ccc(Cl)cc2)o1 the results were JMJD2A Tudor inh -10%, TDP1 block 3%, HP1b binding inh 26%, G9a inh -3%[59 µM], Sfp PPTase inh inconclusive and BAZ2B inh 3%.
For COc1ccc([C@]23Cc4cc(OC)c(OC)cc4C(O2)c2c(c4ccccc4oc2=O)O3)cc1 the results were G9a inh inconclusive, Sfp PPTase inh -19% and BAZ2B inh 10µM*.
